# Measured values from the supplement of paper PMC10037445.
# Whole data set: some 2,900 compounds, median “NF-kB SEAP reporter activity, fold change vs agonist alone” near 0.99, cut for the highest 2% near 2.6. The list comes from a sample in which the highest values are over-represented; it also holds similar structures and randomly drawn compounds.
# How the values were obtained:
# RAW-Dual [1] = test: NF-kB SEAP reporter activity, fold change vs agonist alone; cytotoxicity flag (confluency mask): not cytotoxic; higher = enhanced NF-kB activity
# Summary of the method: (§1)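 RAW-Dual macrophages (50,000 cells/well in DMEM, 384-well plates) received 50 nL of library stock by pin tool, then a PRR agonist 1 h later, and were kept at 37 °C, 5% CO2. After 20 hours, supernatant was read for IRF by QuantiLuc luminescence and for NF-κB by QuantiBlue absorbance at 620 nm. Reporter activity is fold change over agonist-alone wells. Cytotoxic wells had IncuCyte confluency below 70% of agonist controls in both mask sets.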
# RAW-Dual [2] = test: NF-kB SEAP reporter activity, fold change vs agonist alone; higher = enhanced NF-kB activity; conditions: library stock concentration (final ~1000-fold dilution): 10 mM
# Summary of the method: as §1
# RAW-Dual [3] = test: NF-kB SEAP reporter activity, fold change vs agonist alone; cytotoxicity flag (confluency mask): cytotoxic (confluency <70% of control); higher = enhanced NF-kB activity
# Summary of the method: as §1
# [4] = agonist: ODN 1826 (TLR9) 0.5 ug/mL
# [5] = agonist: Pam2CSK4 (TLR2/6) 0.1 ug/mL
# [6] = agonist: Pam3CSK4 (TLR2/1) 0.1 ug/mL
# [7] = cytotoxicity flag (confluency mask): not cytotoxic, agonist: MPLA (TLR4) […]
# [8] = cytotoxicity flag (confluency mask): not cytotoxic, agonist: Imiquimod (TLR7) […]
structure (smiles),measurement,setting,value
Cc1cc(-c2ccnc3cc(O)ccc23)ccc1O (library stock concentration (final ~1000-fold dilution): .1 mM),NF-kB SEAP reporter activity,RAW-Dual [1]; agonist: LPS (TLR4) 0.1 ug/mL,3.3
same,NF-kB SEAP reporter activity,RAW-Dual [1]; [4],1.31
same,NF-kB SEAP reporter activity,RAW-Dual [1]; [5],1.32
same,NF-kB SEAP reporter activity,RAW-Dual [1]; [6],1.41
CC(NCc1ccc(OCc2cccc(F)c2)cc1)C(N)=O (stereo not given) (library stock concentration (final ~1000-fold dilution): 10 mM),NF-kB SEAP reporter activity,RAW-Dual [1]; agonist: LPS (TLR4) 0.1 ug/mL,1.32
same,NF-kB SEAP reporter activity,RAW-Dual [1]; [4],0.933
same,NF-kB SEAP reporter activity,RAW-Dual [1]; [5],1.16
same,NF-kB SEAP reporter activity,RAW-Dual [1]; [6],0.745
CC(NCc1ccc(OCc2cccc(F)c2)cc1)C(N)=O (stereo not given),NF-kB SEAP reporter activity,RAW-Dual [2]; [7],1.07
FC(F)c1nc2ccccc2n1-c1nc(N2CCOCC2)nc(N2CCOCC2)n1 (library stock concentration (final ~1000-fold dilution): 10 mM),NF-kB SEAP reporter activity,RAW-Dual [1]; agonist: LPS (TLR4) 0.1 ug/mL,2.13
same,NF-kB SEAP reporter activity,RAW-Dual [1]; [4],0.832
same,NF-kB SEAP reporter activity,RAW-Dual [1]; [5],0.936
same,NF-kB SEAP reporter activity,RAW-Dual [1]; [6],0.767
Nc1cc(C(F)(F)F)c(-c2nc(N3CCOCC3)nc(N3CCOCC3)n2)cn1 (library stock concentration (final ~1000-fold dilution): 10 mM),NF-kB SEAP reporter activity,RAW-Dual [1]; agonist: LPS (TLR4) 0.1 ug/mL,0.943
same,NF-kB SEAP reporter activity,RAW-Dual [1]; [4],0.711
same,NF-kB SEAP reporter activity,RAW-Dual [1]; [5],0.402
same,NF-kB SEAP reporter activity,RAW-Dual [1]; [6],0.503
Nc1cc(C(F)(F)F)c(-c2cc(N3CCOCC3)nc(N3CCOCC3)n2)cn1 (library stock concentration (final ~1000-fold dilution): 10 mM),NF-kB SEAP reporter activity,RAW-Dual [1]; agonist: LPS (TLR4) 0.1 ug/mL,2.59
same,NF-kB SEAP reporter activity,RAW-Dual [1]; [4],2.07
same,NF-kB SEAP reporter activity,RAW-Dual [1]; [5],1.49
same,NF-kB SEAP reporter activity,RAW-Dual [1]; [6],0.904
FC(F)c1nc2ccccc2n1-c1nc(N2CCOCC2)nc(N2CCOCC2)n1,NF-kB SEAP reporter activity,RAW-Dual [2]; [8],1.77
same,NF-kB SEAP reporter activity,RAW-Dual [2]; [7],1.32
Nc1cc(C(F)(F)F)c(-c2nc(N3CCOCC3)nc(N3CCOCC3)n2)cn1,NF-kB SEAP reporter activity,RAW-Dual [2]; [8],0.783
same,NF-kB SEAP reporter activity,RAW-Dual [2]; [7],1.11
Nc1cc(C(F)(F)F)c(-c2cc(N3CCOCC3)nc(N3CCOCC3)n2)cn1,NF-kB SEAP reporter activity,RAW-Dual [2]; [8],1.71
same,NF-kB SEAP reporter activity,RAW-Dual [2]; [7],1.63
COc1cc2ncnc(Nc3ccc(F)c(Cl)c3)c2cc1OCCCN1CCOCC1.Cl (library stock concentration (final ~1000-fold dilution): 10 mM),NF-kB SEAP reporter activity,RAW-Dual [1]; agonist: LPS (TLR4) 0.1 ug/mL,1.23
same,NF-kB SEAP reporter activity,RAW-Dual [1]; [4],0.277
same,NF-kB SEAP reporter activity,RAW-Dual [1]; [5],0.967
same,NF-kB SEAP reporter activity,RAW-Dual [1]; [6],0.737
COc1cc2ncnc(Nc3ccc(F)c(Cl)c3)c2cc1OCCCN1CCOCC1.Cl,NF-kB SEAP reporter activity,RAW-Dual [2]; [7],1.29
Nc1nc(Nc2ccc(S(N)(=O)=O)cc2)nn1C(=O)c1c(F)cccc1F,NF-kB SEAP reporter activity,"RAW-Dual [2]; cytotoxicity flag (confluency mask): cytotoxic (confluency <70% of control), agonist: Imiquimod (TLR7) […]",1.97
same,NF-kB SEAP reporter activity,"RAW-Dual [2]; cytotoxicity flag (confluency mask): cytotoxic (confluency <70% of control), agonist: MPLA (TLR4) […]",1.36
Nc1nc(Nc2ccc(S(N)(=O)=O)cc2)nn1C(=O)c1c(F)cccc1F (library stock concentration (final ~1000-fold dilution): 10 mM),NF-kB SEAP reporter activity,RAW-Dual [3]; agonist: LPS (TLR4) 0.1 ug/mL,0.637
same,NF-kB SEAP reporter activity,RAW-Dual [3]; [4],1.29
same,NF-kB SEAP reporter activity,RAW-Dual [3]; [5],0.632
same,NF-kB SEAP reporter activity,RAW-Dual [3]; [6],0.864
CN1C(=O)c2sccc2N(C)c2nc(Nc3ccc(S(N)(=O)=O)cc3)ncc21,NF-kB SEAP reporter activity,RAW-Dual [2]; [8],1.86
same,NF-kB SEAP reporter activity,RAW-Dual [2]; [7],2.45
